Screens: PubChem BioAssay, National Center for Advancing Translational Sciences (NCATS)
PTAP TSG101 blk: blocks PTAP/TSG101 interaction to inhibit HIV-1 budding. 340,000 tested, under 10 active. Potency, µM (doses to about 115 µM), for inactives: top-dose activity change, negative = inhibition, actives largely listed as inhibitors. Fluorescence polarization, FITC-PTAP peptide / Tsg101 binding. AID 493005. Q99816; active = well fitted inhibition curve with a large enough effect in the main read-out, with a control signal flat, not every such curve was filed as active; inconclusive = small, poorly fitted or top-dose-only effect, or effect the other way, or a change in a side signal; inactive = no such curve, though single readings can be large or run the other way; note: % of control where 0% means no effect
Target sequence (Q99816 whole entry, looked up): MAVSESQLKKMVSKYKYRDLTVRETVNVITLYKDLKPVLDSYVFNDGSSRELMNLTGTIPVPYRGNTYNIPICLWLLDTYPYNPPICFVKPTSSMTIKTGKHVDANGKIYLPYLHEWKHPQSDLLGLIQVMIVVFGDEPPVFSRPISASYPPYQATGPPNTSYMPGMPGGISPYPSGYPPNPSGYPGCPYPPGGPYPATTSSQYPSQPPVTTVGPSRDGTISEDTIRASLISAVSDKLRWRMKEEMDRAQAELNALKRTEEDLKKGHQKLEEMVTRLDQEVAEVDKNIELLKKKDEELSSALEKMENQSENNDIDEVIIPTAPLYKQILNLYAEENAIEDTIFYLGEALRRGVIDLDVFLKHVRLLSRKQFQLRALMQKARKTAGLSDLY
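Fluorescence anisotropy tracks displacement of a FITC-tagged PTAP peptide (50 nM) from the Tsg101 binding domain (10 uM), following a 20 min room-temperature incubation at pH 7.5.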
KB-V1 MDR tox: kills drug-selected multidrug resistant KB-V1 cells; KB-V1 MDR cells viability, CellTiter-Glo, 72 h; Potency, µM (titrated, usually from 46.1 µM), usual class: cytotoxic; 400,000 compounds, 3.4% hits; note: % is set by controls: 0 for no effect and ±100 for the full control effect; nearly all actives have a fitted effect of over 60% in size
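Cytotoxicity toward P-gp-expressing KB-V1 cells was determined as loss of CellTiter-Glo luminescence after 72 h at 37 degrees C. Compounds were tested in quantitative HTS format across a concentration range, with curves fitted to normalized data.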
MCF10A rereplic: DNA re-replication induction in MCF 10a cells. MCF 10A DNA re-replication, Hoechst nuclear intensity, 48 h. Potency, µM (doses to about 46.1 µM), for inactives: at the highest dose activity, positive = re-replication, most hits filed as activators. 350,000 compounds, 2.9% hits. AID 624296; note: % of control where 0% means no effect; nearly all actives have a fitted effect of over 50% in size
SW480 rerep: DNA re-replication induction in SW480 cells; SW480 DNA re-replication, Hoechst DNA content imaging, 48 h; Potency, µM (top dose mostly 46.1 µM), for inactives: top-dose re-replication activation, hits mostly activators; 340,000 compounds, 1.8% hits; AID 624297; note: % of control where 0% means no effect; nearly all actives have a fitted effect of over 55% in size
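Readout is total intensity of Hoechst-stained nuclei, excited at 405 nm and collected at 500-530 nm. Compound treatment lasted 48 hr at 37 C in 5% CO2 before staining.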
KB-3-1 tox: kills parental KB-3-1 adenocarcinoma cells. KB-3-1 viability, CellTiter-Glo ATP luminescence, 72 h. Potency, µM (top dose mostly 46.1 µM), most hits filed as cytotoxic. 400,000 compounds, 1.4% hits. AID 1347075; note: % is set by controls: 0 for no effect and ±100 for the full control effect; nearly all actives have a fitted effect of over 60% in size
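Multi-concentration cytotoxicity screen in KB-3-1 cells grown in DMEM lacking phenol red with 10% FBS. After 72 h at 37 °C with compound, ATP-dependent luminescence was recorded.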
PINK1 expr mod: changes PINK1 expression; PINK1 immunofluorescence, high-content cytometry, 24 h; Potency, µM (top dose mostly 76.6 µM), without a hit: at the highest dose activation (PINK1 increase), actives largely listed as activators; 410,000 compounds, 0.2% hits; AID 624263; active = well fitted activation curve with a large enough effect; inconclusive = small, poorly fitted or top-dose-only effect; cell line not stated here; note: % of control where 0% means no effect; nearly all actives have a fitted effect of over 65% in size
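Fluorescence from anti-PINK1 antibody, together with nuclear and cell stains, was scanned on a laser-scanning cytometer. Before staining, stable-line cells were incubated 24 hours with compounds at 5 concentrations; primary antibody 12 h at 10 degrees C.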
The depositor's hits bear a star; [ ] = dose if it differs, or a comment. In the library only some 6.8% were active in any assay of this set; here they are far more common. Unless noted, calls come from the whole dose curve; as a rule, active = well fitted curve in the direction sought with a large enough effect; inconclusive = small, poorly fitted or top-dose-only effect, or another doubt; inactive = no such curve, though single readings can be large; an effect the other way counts as inactive or inconclusive. Potency is the fitted concentration of half-maximal effect.

Results for CCOC(=O)Cn1c(=O)oc2cc(S(=O)(=O)N3CCN(c4ccc(F)cc4)CC3)ccc21 ?
PINK1 expr mod: 11%

What do the screens show for `COc1cc(C(=O)NCCSc2c(-c3ccccc3)[nH]c3ccccc23)cc(OC)c1OC`?
KB-V1 MDR tox: inconclusive; KB-3-1 tox: inconclusive; PINK1 expr mod: 1%

Results for O=c1c2ccccc2sn1-c1ccc(Cl)cc1Cl ?
KB-V1 MDR tox: 15µM*; KB-3-1 tox: inconclusive; PINK1 expr mod: 2%

How did COc1cc(C(=O)NCc2cccs2)ccc1OCc1c(C)noc1C do in these assays?
PTAP TSG101 blk: 0%; KB-V1 MDR tox: inactive; MCF10A rereplic: 10%; SW480 rerep: -23%; KB-3-1 tox: inactive; PINK1 expr mod: -1%

What do the screens show for `NC(=S)NN=C1CCCCCCCC1`?
PTAP TSG101 blk: -2%; KB-V1 MDR tox: inactive; MCF10A rereplic: -7%; SW480 rerep: -5%; KB-3-1 tox: 18µM*; PINK1 expr mod: 0%

What do the screens show for `CN(Cc1ccc(Cl)c(Cl)c1)C(=O)c1cccc(S(=O)(=O)N2CCN(Cc3ccccc3)CC2)c1`?
PTAP TSG101 blk: -2%; KB-V1 MDR tox: inactive; MCF10A rereplic: 29%; SW480 rerep: -34%; KB-3-1 tox: 9.2µM*; PINK1 expr mod: -2%

How did COc1cccc(OC)c1OCCCc1c(C)n[nH]c1C do in these assays?
PTAP TSG101 blk: 1%; KB-V1 MDR tox: 18µM*; MCF10A rereplic: 0%; SW480 rerep: -5%; KB-3-1 tox: inactive; PINK1 expr mod: 1%

How did Cc1cc(=O)n(C)c(=O)n1CCCCCOc1cccc([N+](=O)[O-])c1 do in these assays?
PTAP TSG101 blk: -3%; KB-V1 MDR tox: 8.2µM*; MCF10A rereplic: 5%; SW480 rerep: -7%; KB-3-1 tox: inactive; PINK1 expr mod: 0%

Results for Cc1ccc(NC(=O)CCC(=O)N/N=C/c2cccs2)cc1 ?
PTAP TSG101 blk: -1%; KB-V1 MDR tox: inactive; MCF10A rereplic: 2%; SW480 rerep: 9.2µM*; KB-3-1 tox: inactive; PINK1 expr mod: 0%

How did COc1ccc(N2CC(NC(=O)C3CCCC3)CC2=O)cc1OC (stereo unspecified) do in these assays?
KB-V1 MDR tox: inactive; KB-3-1 tox: inactive; PINK1 expr mod: 0%

Results for Cc1ccc(C(=O)N2CCN(c3ccccc3F)CC2)cc1NC(=O)c1nsc2ccccc12 ?
KB-V1 MDR tox: inactive; KB-3-1 tox: inactive; PINK1 expr mod: 1%

Results for CC1CN(CCS(=O)(=O)c2cc(Cl)ccc2Cl)CC(C)O1 (stereo unspecified) ?
PTAP TSG101 blk: -3%; KB-V1 MDR tox: inconclusive; MCF10A rereplic: 2.9µM*; SW480 rerep: inconclusive; KB-3-1 tox: inconclusive; PINK1 expr mod: 0%

Results for COc1ccc(-c2cc(C(=O)Nc3ccccc3N3CCOCC3)c3ccccc3n2)cc1OC ?
PTAP TSG101 blk: 0%; KB-V1 MDR tox: inconclusive; MCF10A rereplic: 16µM*; SW480 rerep: inconclusive; KB-3-1 tox: inconclusive; PINK1 expr mod: 1%

What do the screens show for `Clc1ccccc1CNc1ncnc2c1c(-c1ccccc1)cn2-c1ccccc1`?
PINK1 expr mod: 1%

Results for Cc1ccc(S(=O)(=O)NCC(=O)N(c2ccccc2)C(C(=O)NCc2ccccc2)c2ccco2)cc1 (stereo unspecified) ?
PTAP TSG101 blk: -4%; KB-V1 MDR tox: 2.3µM*; MCF10A rereplic: 24%; SW480 rerep: 19%; KB-3-1 tox: inactive; PINK1 expr mod: 0%

How did CC(=O)N1CCN(c2ccc(NCc3ccc(F)cc3)cc2)CC1 do in these assays?
PTAP TSG101 blk: 0%; KB-V1 MDR tox: inactive; MCF10A rereplic: -1%; SW480 rerep: 3%; KB-3-1 tox: inactive; PINK1 expr mod: 2%

What do the screens show for `CC(C)(C)NC(=O)NC(=O)CSc1ncc(C(F)(F)F)cc1Cl`?
PTAP TSG101 blk: 2%; KB-V1 MDR tox: 13µM*; MCF10A rereplic: -2%; SW480 rerep: 2%; KB-3-1 tox: inactive; PINK1 expr mod: 3%[38.3 µM]

What do the screens show for `CC(=O)n1cc(/C=N/NC(N)=S)c2ccccc21`?
PTAP TSG101 blk: 0%; KB-V1 MDR tox: 5.2µM*; MCF10A rereplic: 0%; SW480 rerep: 9%; KB-3-1 tox: inconclusive; PINK1 expr mod: 0%

What do the screens show for `COc1ccc(C2C=C(c3ccccc3)Nc3nc(NS(=O)(=O)c4ccccc4)nn32)cc1` (stereo unspecified)?
KB-V1 MDR tox: inactive; KB-3-1 tox: inactive; PINK1 expr mod: 0%

What do the screens show for `COc1ccc(/C=C(\C#N)C(=O)Nc2cc(C)c(Cl)cc2OC)cc1O`?
PTAP TSG101 blk: 1%; KB-V1 MDR tox: inactive; MCF10A rereplic: inconclusive; SW480 rerep: 10µM*; KB-3-1 tox: 21µM*; PINK1 expr mod: 10%

What do the screens show for `Cc1ccc(NC(=O)Cn2nc(C)n3cccc3c2=O)c(C)c1`?
PINK1 expr mod: -1%

How did CCCn1cc(S(=O)(=O)c2ccc(CC)cc2)c(=O)c2cc(F)c(N3CCN(C)CC3)cc21 do in these assays?
KB-V1 MDR tox: inactive; KB-3-1 tox: inactive; PINK1 expr mod: 0%

How did O=C(Nc1ccc(N2CCOCC2)c(Cl)c1)c1ccc([N+](=O)[O-])o1 do in these assays?
PTAP TSG101 blk: -4%; KB-V1 MDR tox: inactive; MCF10A rereplic: inconclusive; SW480 rerep: 6%; KB-3-1 tox: inactive; PINK1 expr mod: 0%

How did CNC(=O)NC(=O)C(NC1CCCc2ccccc21)c1ccccc1 (stereo unspecified) do in these assays?
PTAP TSG101 blk: 1%; KB-V1 MDR tox: inactive; MCF10A rereplic: inconclusive; SW480 rerep: inconclusive; KB-3-1 tox: inactive; PINK1 expr mod: 1%

Results for Cc1ccc(NC(=O)CN2c3cccc4cccc(c34)S2(=O)=O)cc1 ?
PTAP TSG101 blk: -1%; KB-V1 MDR tox: 23µM*; MCF10A rereplic: inconclusive; SW480 rerep: -2%; KB-3-1 tox: inactive; PINK1 expr mod: 4%

How did CC(C)(C)c1ccc(CN2N=C(/C=C/c3ccccc3)CCC2=O)cc1 do in these assays?
PTAP TSG101 blk: 2%; KB-V1 MDR tox: inactive; MCF10A rereplic: 21µM*; SW480 rerep: inconclusive; KB-3-1 tox: inactive; PINK1 expr mod: 9%
